# The supplement of paper PMC8728848
# This excerpt belongs to a sample that is enriched for the strongest signals.
# Legend:
# Assay in all cases: glycan array binding signal (z-score within array); higher = stronger binding
# Settings in all cases: glycan notation: IUPAC condensed, linker removed; mutation: R120K
# [1] = biological target: GlcNAc(b1-3)Gal(b1-4)GlcNAc(b1-3)GalNAc
# In short: (§1)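 From the Consortium for Functional Glycomics database, 3228 arrays were curated, keeping only those whose protein sequence was available. Binding is given as a within-array Z-score averaged across arrays sharing a protein sequence and across linkers. Negative Z-scores can be read as non-binding.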
# Kdn(a2-3)Gal(b1-4)Glc = biological target: Kdn(a2-3)Gal(b1-4)Glc
# In short: as §1
# [2] = biological target: Man(a1-2)Man(a1-2)Man(a1-6)[Man(a1-3)]Man
# In short: as §1
# [3] = biological target: Man(a1-2)Man(a1-6)[Man(a1-3)]Man(a1-6)[Man(a1-2)Man(a1-2)Man(a1-3)]Man
# In short: as §1
# Neu5Ac(a2-3)Gal = biological target: Neu5Ac(a2-3)Gal
# In short: as §1
# [4] = biological target: Neu5Ac(a2-3)Gal(b1-3)GalNAc
# In short: as §1
# [5] = biological target: Neu5Ac(a2-3)Gal(b1-3)GalNAc(b1-4)Gal(b1-4)Glc
# In short: as §1
# [6] = biological target: Neu5Ac(a2-3)Gal(b1-3)GalNAc(b1-4)[Neu5Ac(a2-8)Neu5Ac(a2-3)]Gal(b1-4)Glc
# In short: as §1
# [7] = biological target: Neu5Ac(a2-3)Gal(b1-3)GlcNAc(b1-2)Man(a1-3)[Neu5Ac(a2-3)Gal(b1-3)GlcNAc(b1-2)Man(a1-6)]Man(b1-4)GlcNAc(b1-4)GlcNAc
# In short: as §1
# [8] = biological target: Neu5Ac(a2-3)Gal(b1-3)]Neu5Ac(a2-3)Gal(b1-4)]GlcNAc
# In short: as §1
# Neu5Ac(a2-3)Gal(b1-4)Glc = biological target: Neu5Ac(a2-3)Gal(b1-4)Glc
# In short: as §1
# [9] = biological target: Neu5Ac(a2-3)Gal(b1-4)GlcNAc(b1-2)Man(a1-3)[GlcNAc(b1-4)][Neu5Ac(a2-3)Gal(b1-4)GlcNAc(b1-2)Man(a1-6)]Man(b1-4)GlcNAc(b1-4)GlcNAc
# In short: as §1
# [10] = biological target: Neu5Ac(a2-3)Gal(b1-4)[Fuc(a1-3)]GlcNAc(b1-6)[Gal(b1-3)]GalNAc
# In short: as §1
# [11] = biological target: Neu5Ac(a2-6)Gal(b1-4)GlcNAc(b1-2)[Neu5Ac(a2-6)Gal(b1-4)GlcNAc(b1-4)]Man(a1-3)[GlcNAc(b1-4)][Neu5Ac(a2-6)Gal(b1-4)GlcNAc(b1-2)[Neu5Ac(a2-6)Gal(b1-4)GlcNAc(b1-6)]Man(a1-6)]Man(b1-4)GlcNAc(b1-4)GlcNAc
# In short: as §1
# [12] = biological target: Neu5Ac(a2-6)Gal(b1-4)GlcNAc(b1-3)Gal(b1-3)GlcNAc
# In short: as §1
# [13] = biological target: Neu5Ac(a2-6)GlcNAc(b1-4)GlcNAc
# In short: as §1
# [14] = biological target: Neu5Ac(a2-8)Neu5Ac(a2-8)Neu5Ac(a2-3)[GalNAc(b1-4)]Gal(b1-4)Glc
# In short: as §1
# [15] = biological target: Neu5Ac(b2-6)Gal(b1-4)GlcNAc
# In short: as §1
# [16] = biological target: Neu5Gc(a2-8)Neu5Gc(a2-3)Gal(b1-4)GlcNAc(b1-3)Gal(b1-4)GlcNAc
# In short: as §1
# [17] = biological target: Neu5Gc(b2-6)Gal(b1-4)GlcNAc
# In short: as §1
binder,measurement,setting,value
"Siglec-9 (Homo sapiens), Q9Y336 (protein) MLLLLLPLLWGRERAEGQTSKLLTMQSSVTVQEGLCVHVPCSFSYPSHGWIYPGPVVHGYWFREGANTDQDAPVATNNPARAVWEETRDRFHLLGDPHTKNCTLSIRDARRSDAGRYFFKMEKGSIKWNYKHHRLSVNVTALTHRPNILIPGTLESGCPQNLTCSVPWACEQGTPPMISWIGTSVSPLDPSTTRSSVLTLIPQPQDHGTSLTCQVTFPGASVTTNKTVHLNVSYPPQNLTMTVFQGDGTVSTVLGNGSSLSLPEGQSLRLVCAVDAVDSNPPARLSLSWRGLTLCPSQPSNPGVLELPWVHLRDAAEFTCRAQNPLGSQQVYLNVSLQSKATSGVTQGVVGGAGATALVFLSFCVIFVVVRSCRKKSARPAAGVGDTGIEDANAVRGSASQGPLTEPWAEDSPPDQPPPASARSSVGEGELQYASLSFQMVKPWDSRGQEATDTEYSEIKIHR",glycan array binding signal (z-score),[1],0.35
same,glycan array binding signal (z-score),Kdn(a2-3)Gal(b1-4)Glc,0.194
same,glycan array binding signal (z-score),[2],0.213
same,glycan array binding signal (z-score),[3],-0.231
same,glycan array binding signal (z-score),Neu5Ac(a2-3)Gal,-0.145
same,glycan array binding signal (z-score),[4],4.95
same,glycan array binding signal (z-score),[5],0.412
same,glycan array binding signal (z-score),[6],0.069
same,glycan array binding signal (z-score),[7],3.12
same,glycan array binding signal (z-score),[8],-0.118
same,glycan array binding signal (z-score),Neu5Ac(a2-3)Gal(b1-4)Glc,4.42
same,glycan array binding signal (z-score),[9],-0.284
same,glycan array binding signal (z-score),[10],-0.345
same,glycan array binding signal (z-score),[11],-0.023
same,glycan array binding signal (z-score),[12],-0.551
same,glycan array binding signal (z-score),[13],-0.275
same,glycan array binding signal (z-score),[14],-0.338
same,glycan array binding signal (z-score),[15],-0.52
same,glycan array binding signal (z-score),[16],-0.414
same,glycan array binding signal (z-score),[17],-0.2
